# Source: PubChem BioAssay
# Most compounds without a hit are left out; they make up all but 1.6% or so of the library.
# KCNQ2 pot: enhances the rat KCNQ2 potassium channel; actives 0.54% (n = 310,000); O88943; CHO-K1 KCNQ2, FluxOR thallium flux fluorescence; stronger effect = higher value; B-score at 10 µM;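 active = fluorescence ratio B-score at least 3 SD of library B-scores, with initial fluorescence B-score within 3 of them, cut at about 5.3 in these data; same plate scores as AID 2156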;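 note: B-score of peak minus minimum over baseline fluorescence ratio after K+ and Tl+ stimulus; positive B-score means potentiation of KCNQ2 with more thallium influx and brighter signal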
# Target sequence (O88943 whole entry, looked up): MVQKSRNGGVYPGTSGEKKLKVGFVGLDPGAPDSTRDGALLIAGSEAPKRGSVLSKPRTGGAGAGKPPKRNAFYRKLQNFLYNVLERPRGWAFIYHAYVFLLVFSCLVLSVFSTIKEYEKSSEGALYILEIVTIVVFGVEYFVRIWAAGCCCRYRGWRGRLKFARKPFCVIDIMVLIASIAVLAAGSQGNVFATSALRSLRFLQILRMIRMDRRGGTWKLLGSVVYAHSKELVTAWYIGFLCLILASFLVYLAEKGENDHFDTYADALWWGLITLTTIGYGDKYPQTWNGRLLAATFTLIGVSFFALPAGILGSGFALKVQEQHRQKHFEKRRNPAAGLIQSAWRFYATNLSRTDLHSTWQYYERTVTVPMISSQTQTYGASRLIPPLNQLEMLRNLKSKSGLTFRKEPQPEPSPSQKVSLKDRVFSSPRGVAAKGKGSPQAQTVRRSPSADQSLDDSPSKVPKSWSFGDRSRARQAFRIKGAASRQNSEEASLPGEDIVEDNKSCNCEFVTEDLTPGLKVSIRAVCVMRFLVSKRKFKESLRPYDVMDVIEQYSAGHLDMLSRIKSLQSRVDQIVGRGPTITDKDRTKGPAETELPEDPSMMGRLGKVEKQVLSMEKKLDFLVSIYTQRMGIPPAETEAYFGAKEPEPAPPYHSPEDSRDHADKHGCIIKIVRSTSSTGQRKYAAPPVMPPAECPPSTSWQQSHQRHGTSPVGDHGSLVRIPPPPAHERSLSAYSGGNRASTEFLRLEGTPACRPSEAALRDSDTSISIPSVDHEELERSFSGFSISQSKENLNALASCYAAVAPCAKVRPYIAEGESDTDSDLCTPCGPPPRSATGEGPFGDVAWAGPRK
# KCNQ2 block: KCNQ2 (rat) channel inhibition; CHO-K1 KCNQ2, FluxOR thallium flux, 20 min; stronger effect = lower value; actives 1.1% (n = 310,000); AID 2156; B-score at 10 µM;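 active = fluorescence ratio B-score at most minus 3 library SDs, with starting brightness B-score within 2 library SDs, cut at about -5.5 in these data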
# Active calls of the source: *; i = inactive; / = no result given.
SMILES,KCNQ2 pot,KCNQ2 block
CC1CCCC(C)N1CCCNC(=O)c1nn(C)c2c1CSc1ccccc1-2 (centres undefined),0.45,i
CCC(=O)N(CCC1(c2ccccc2OC)CCOC(C(C)C)C1)Cc1ccco1 (centres undefined),-5.83,-5.83*
Cc1nc2ccccc2c(=O)n1/N=C/c1ccco1,/,i
COc1ccc(/C=N/NC(=O)c2cccc(COCC(F)(F)C(F)F)c2)cc1,0.6,i
Cc1cc(NCc2ccccc2)nc2ccccc12,2,i
O=C(CN(Cc1ccccc1F)S(=O)(=O)c1ccc(Cl)cc1)NCCC1=CCCCC1,/,i
Cc1[nH]n(-c2ccccc2)c(=O)c1C(c1ccccc1[N+](=O)[O-])C(C#N)C#N (centres undefined),/,i
CC(O)CNCc1ccccc1C(F)(F)F (centres undefined),/,i
O=C(COC(=O)CNC(=O)c1cccc([N+](=O)[O-])c1)NCc1ccco1,0.47,i
CS(=O)(=O)CCC(C(=O)OCc1ccc(Cl)cc1)N1C(=O)c2ccccc2C1=O (centres undefined),0.46,i
Cc1ccc(C)c(NC(=O)CSc2nnc3n2CCCCC3)c1,0.83,i
COc1cccc(/C=N/N2CCN(c3ccccc3OC)CC2)c1,-5.55,-5.55*
CCn1c(C)c(C2=CCN(S(=O)(=O)c3ccccc3)CC2)c2ccccc21,/,i
CCc1nnc(NS(=O)(=O)c2ccc(NC(=O)/C=C/c3ccc(OC)cc3OC)cc2)s1,1.13,i
Cc1cc(Cl)ccc1OCC(=O)NCCCCc1ccccc1,-6.32,-6.32*
O=C(CSc1nnc(COc2ccc(Cl)cc2)o1)N1c2ccccc2CCc2ccccc21,-9.41,-9.41*
O=C(CSCc1cc(=O)n2ccsc2n1)Nc1ccccc1,0.4,i
COc1ccc(C(=O)COC(=O)[C@H](C)Nc2ccc(C(F)(F)F)cc2[N+](=O)[O-])cc1,0.01,i
Cc1cccc(C)c1-n1c(C)cc(/C=N\NC(=O)CC(=O)NC2CCCCC2)c1C,8.41*,i
C=CCN(c1cccc(C(F)(F)F)c1)S(=O)(=O)c1cccc(C(=O)OCC(=O)Nc2ccccc2)c1,7.53*,i
CC1CCN(C(=O)CSc2nc3c(c(=O)n(C)c(=O)n3C)n2C)CC1,1.45,i
S=c1[nH]c(-c2ccc(Cl)cc2)cs1,19.1*,i
COCCOC(=O)c1c(C)oc2ccc(O)c(CN3CCC(C)CC3)c12,0.11,i
Cc1ccc(-c2nnn(CCC(=O)NC3CCCC3)n2)cc1,/,i
CN1CCN(C(=O)/C(=C\c2ccccc2)c2ccccc2)CC1,1.39,i
SMILES,KCNQ2 pot,KCNQ2 block
CNS(=O)(=O)c1ccc(NC(=O)c2ccccn2)cc1,1.89,i
Cc1cc(C(C)(C)C)ccc1OCC(=O)N/N=C\c1c(C)n(C)n(-c2ccccc2)c1=O,0.16,i
Cc1cc([N+](=O)[O-])nn1CC(=O)N(C)C1CCCCC1,/,i
CN(C)c1ccc(C2OC(=O)C(C)(C)C(=O)C2(C)C)cc1 (centres undefined),/,i
O=[N+]([O-])c1ccccc1COc1ccc(Cl)c2cccnc12,/,i
CC1=C(C(=O)OC2CCCCC2)C(c2cccc([N+](=O)[O-])c2)NC(=O)N1 (centres undefined),1.69,i
CCOC(=O)C1=C(c2ccccc2)NC(=O)NC1c1cc(Cl)c(O)c(OC)c1 (centres undefined),/,i
CCn1nc(C)cc1C(=O)Sc1cccc(Cl)c1,/,i
Cc1ccccc1NC(=O)CC(O)(C(F)(F)F)C(F)(F)F,0.22,i
Cc1cc(C)nc(NC(=O)c2cc(-c3ccc(C)s3)nc3ccccc23)c1,/,i
O=C(COC(=O)Cc1ccc(Cl)cc1Cl)Nc1ccccc1OC(F)F,/,i
Cc1cccc(CC(=O)NC2CCN(C)CC2)c1,/,i
O=[N+]([O-])c1cc(O)c2ncccc2c1,10.1*,i
COc1ccc(NC(=O)Nc2ccc3c(c2)OCO3)c(C)c1,/,i
CN(CC1CCCN(CCc2cccc(C(F)(F)F)c2)C1)C(=O)c1cc2ccccc2o1 (centres undefined),-6.97,-6.97*
Nc1c(-c2ccccc2)c(CSc2nc3ccccc3[nH]2)nn1-c1cccc(Cl)c1,-5.6,-5.6*
NC(=NC(=O)c1ccc(Cl)cc1)N1N=CCC1c1ccccc1 (centres undefined),/,i
O=[N+]([O-])c1cc(Br)c(O)c(/C=N/Nc2nnnn2-c2cccc3ccccc23)c1,/,i
Cc1cc(Sc2ncnc(N)c2[N+](=O)[O-])ncn1,-5.87,-5.87*
CN(C)CCN1C(=O)c2oc3ccc(Cl)cc3c(=O)c2C1c1cccc(Br)c1 (centres undefined),-6.28,-6.28*
O=S(=O)(c1ccc(Cl)cc1)N1CCCC1c1nc(-c2cccc(Cl)c2)no1 (centres undefined),-5.93,-5.93*
Cc1noc(C)c1CSc1ncnc2sc3c(c12)CCCCC3,5.53*,i
O=C(COc1ccc(Cl)cc1)NCCSCc1cccc(Cl)c1,-7.45,-7.45*
CCN(CC)S(=O)(=O)c1cccc(NC(=O)COC(=O)CCC(=O)c2ccc(F)cc2)c1,/,i
Clc1ccc2nc(N3CCNCC3)nc(-c3ccccc3)c2c1,-5.9,-5.9*
SMILES,KCNQ2 pot,KCNQ2 block
CN(CC1CCOCC1)C(=O)CC1C(=O)NCCN1CC(c1ccccc1)c1ccccc1 (centres undefined),-5.88,-5.88*
CCCc1cc(C(=O)NC2CCCCC2)no1,1.14,i
CN(C(=O)COC(=O)c1nc(Cl)c(Cl)c(Cl)c1Cl)C1CCS(=O)(=O)C1 (centres undefined),/,i
COc1ccccc1OCC(=O)N/N=C1\CCc2ccccc21,-5.64,-5.64*
CCOC(=O)c1ccc(NC(=O)CCc2ccc(CC)o2)cc1,/,i
C=CCn1c(-c2csc(-c3ccccc3)n2)n[nH]c1=S,0.16,i
CCN1CCSc2ccc(C(=O)NCc3cc(Br)ccc3OC)cc21,/,i
COc1ccc(/C=C2/C(=O)OCc3cc(OC)c(OC)cc32)cc1,/,i
O=C(O)CC1(O)C(=O)N(Cc2ccccc2)c2ccccc21 (centres undefined),1.22,i
Cc1cc(C)c(C(=O)COC(=O)[C@H](C)Nc2ccc(C(F)(F)F)cc2[N+](=O)[O-])c(C)c1,-6.24,-6.24*
CCOC(=O)C1=C(C)Nc2nc3ccccc3n2C1c1ccc(O)cc1 (centres undefined),1,i
O=c1c2cc(Cl)ccc2[nH]c(=S)n1Cc1ccco1,/,i
CC(C)c1ccccc1OCC(=O)Nc1ccc2[nH]ncc2c1,0.71,i
O=C(CNC(c1ccccc1)c1ccccc1)Nc1ccccc1F,/,i
COc1ccc(CC(=O)Nc2ccccc2N2CCOCC2)cc1OC,0.11,i
CCN(CC)S(=O)(=O)c1cccc(-c2nnc(SCC#N)n2Cc2ccccc2)c1,-5.67,-5.67*
N=C1S/C(=C\c2ccco2)C(=O)N1c1nccs1,9.12*,i
